tim10-1 inh: growth inhibitors of tim10-1 mutant yeast, primary screen, luminescence, uHTS; S. cerevisiae tim10-1 ts strain growth, BacTiter-Glo, 24 h; inhibition, % at 20 µM; 330,000 tested, 2.2% active;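 active means inhibition of at least 40%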;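 further: mutant grown at 25 °C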
NALP3 yeast inh: NALP3 inflammasome inhibitors in reconstituted yeast, primary screen, luminescence, uHTS | Yeast reconstituted NLRP3/ASC/caspase-1, beta-gal luminescence, 24 h | inhibition, % at 10 µM | 330,000 tested, 0.39% active;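 active means inhibition of 50% or more; inactive means inhibition below 50%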
tim23-1 inh: growth inhibitors of tim23-1 mutant yeast, primary screen, luminescence, uHTS; AID 463212, 2010; S. cerevisiae tim23-1 growth, BacTiter-Glo luminescence, 24 h; inhibition, % at 20 µM; 330,000 tested, 1.3% active;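 active means growth inhibition of the mutant yeast at or above 50%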;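 further: temperature-sensitive mutant grown at 25 °C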
TIM10 inh: growth inhibitors of isogenic TIM10 control yeast, primary screen, counter-screen for tim10-1 yeast inhibitor project, luminescence, uHTS; inhibition, % at 10 µM; 330,000 tested, 1.4% active; S. cerevisiae TIM10 strain growth, BacTiter-Glo luminescence, 24 h;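 active means inhibition of 40% or more at the single tested concentration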;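 further: wild-type TIM10 isogenic control strain grown at permissive 25 °C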
PfHsp90 yeast 2: growth inhibition of PfHsp90-expressing yeast, primary screen, antimalarial PfHsp90 inhibitor project, S. cerevisiae, BacTiter-Glo luminescence, single point, set 2; BacTiter-Glo ATP, 48 h; yeast lacking PDR1 and PDR3 efflux regulators; inhibition, % at 9.4 µM; 310,000 tested, 0.32% active; AID 504621, 2011;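 active means every replicate shows inhibition above about 80%, whatever the replicate mean, limit read from the data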
tim23-1 confirm: tim23-1 mutant yeast growth inhibitors, confirmation, luminescence, single concentration; shares compounds with tim23-1 inh; S. cerevisiae tim23-1 growth, BacTiter-Glo luminescence, 24 h; inhibition, % at 20 µM; 4,400 tested, 83% active; AID 463218, 2010;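 active means inhibition above about 39% in either of two replicate wells at 20 µM, limit read from the data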;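 further: temperature-sensitive tim23-1 mutant grown at 25 °C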
Large screens that a line does not name were inactive (follow-up assays come after a bar, where shown). Rows were chosen to be rich in hits. Some 3.7% of all compounds tested hit in one or more screens of this group.

O=C1/C(=C/c2cccs2)COc2ccccc21	tim23-1 inh 58.4 | tim23-1 confirm 57.6
COc1cccc(C2(C)NC(=O)N(CC(=O)c3cc(C)n(C4CC4)c3C)C2=O)c1 (stereo not drawn)	none
O=C(COC(=O)c1ccc(O)cc1O)c1ccc(Cl)cc1	tim23-1 inh 63.2 | tim23-1 confirm 42.5
Cc1sc2nc(CSCC(=O)N(CCC#N)c3ccccc3F)[nH]c(=O)c2c1C	none
CN(C(=O)CSc1cc(C(=O)c2nccn2C)c2ccccc2n1)c1ccccc1	tim23-1 inh 50.5 | tim23-1 confirm 41.4
COc1cccc(Nc2nc(-c3ccccc3)nc3ccccc23)c1	tim23-1 inh 50 | tim23-1 confirm 45
Cc1cccc(N2C(=O)/C(=C/c3cccnc3)SC2=S)c1	tim23-1 inh 58 | tim23-1 confirm 54
CCNC(=S)N1CCN(CCN=CC2=C(O)CC(c3cccs3)CC2=O)CC1 (stereo not drawn)	none
CCOC(=O)c1ccc(NC(=O)/C=C/c2cccs2)cc1	tim23-1 inh 61 | tim23-1 confirm 52
C=CCC1Cc2c(Br)cccc2C(CC=C)N1 (stereo not drawn)	tim23-1 inh 52.9 | tim23-1 confirm 45.6
O=C1C=C(c2ccc(O)cc2)C[C@@H](c2ccc(Cl)cc2)C1	tim23-1 inh 53 | tim23-1 confirm inactive
C[C@@]12C(=O)Nc3ccc(Br)cc3C(=O)N1[C@H]1c3cc(Cl)ccc3OC[C@@H]1[C@@H]2c1ccccc1	none
CCOC(=O)c1ccc2c(c1)nc(-c1ccccn1)n2CC	none
COc1ccc(Nc2c3ccccc3nc3ccccc23)cc1	none
O=C(Nc1ccc(C(=O)N2CCN(c3ccccc3F)CC2)cc1)C1=CSCCO1	tim23-1 inh 52.5 | tim23-1 confirm 42.2
O=C(Nc1cc(C(F)(F)F)ccc1N1CCOCC1)C1=COCCO1	none
O=C(c1cccs1)N1CCN=C1SCc1cccnc1	none
CC(=O)NC1C(OCc2cccc(Br)c2)OC(COC(C)=O)C(OC(C)=O)C1OC(C)=O (stereo not drawn)	tim23-1 inh 93.4 | tim23-1 confirm inactive
O=C1[C@H](Oc2ccccc2)[C@@H](c2ccccc2)N1c1ccncc1	tim23-1 inh 62 (no result: NALP3 yeast inh) | tim23-1 confirm inactive
O=C1C=C(c2ccc3[nH]ccc3c2)C[C@@H](c2ccc(Cl)cc2)C1	tim23-1 inh 52 | tim23-1 confirm 46
O=[N+]([O-])c1ccccc1/C=N/n1c(C2CCCCC2)n[nH]c1=S	tim23-1 inh 59 | tim23-1 confirm 48
O=C(CSc1nnnn1Cc1ccccc1)c1ccc(F)cc1	tim23-1 inh 54 | tim23-1 confirm 52
Cc1cc(-c2ccc(S(=O)(=O)N(C)Cc3ccccc3)cc2)on1	none
O=C(c1ccco1)N1CCN(C(=O)c2ccc(-c3ccc(Cl)cc3)o2)CC1	tim23-1 inh 51.4 | tim23-1 confirm 40.4
CCCC(NC(=S)NCC1CCCO1)C12CC3CC(CC(C3)C1)C2 (stereo not drawn)	tim23-1 inh 51 | tim23-1 confirm 51
O=C(NCCc1ccccc1)C(=O)NCC1OCCN1S(=O)(=O)c1ccc(Cl)cc1 (stereo not drawn)	none
COC(=O)c1cn(C(=O)c2cc(Cl)ccc2Cl)c2ccccc12	none
O=C(Nc1cc(Cl)ccc1N1CCCC1)C1=COCCO1	none
O=C1ON=C(c2ccccc2)/C1=C/c1ccccc1	tim23-1 inh 50.6 | tim23-1 confirm 39.0
CCOC(=O)c1cnc(-n2nc(C)cc2C)nc1NCCc1ccccc1	tim23-1 inh 50.5 | tim23-1 confirm 57.9
CCCC(=O)NC(c1ccc(Cl)cc1)c1ccc2cccnc2c1O (stereo not drawn)	tim23-1 inh 60, PfHsp90 yeast 2 115 | tim23-1 confirm 60
CC1(C)C=Cc2c(ccc3c2OC[C@H](c2ccc(O)cc2O)C3)O1	tim23-1 inh 75, PfHsp90 yeast 2 106 | tim23-1 confirm inactive
CC(c1ccccc1)n1c(-c2ccc(Cl)cc2)n[nH]c1=S (stereo not drawn)	tim23-1 inh 55 | tim23-1 confirm inactive
Oc1c(C(Nc2cccc(C(F)(F)F)c2)c2ccncc2)ccc2cccnc12 (stereo not drawn)	tim23-1 inh 59, PfHsp90 yeast 2 104 | tim23-1 confirm 56
O=C(Cn1ncc2c1-c1ccccc1OC2)Nc1nc2ccccc2s1	tim23-1 inh 62 | tim23-1 confirm 57
CCCCC(=O)NC(c1ccc(Cl)cc1)c1ccc2cccnc2c1O (stereo not drawn)	tim23-1 inh 56, PfHsp90 yeast 2 114 | tim23-1 confirm 49
CCCN1CCN(C(=O)c2cccc3c2C(=O)N(CCOC)C3)CC1	tim23-1 inh 95.9 | tim23-1 confirm inactive
COc1ccccc1N1CCN(C(=O)c2cc3ccccc3[nH]2)CC1	tim23-1 inh 52.4 | tim23-1 confirm 48.3
CC(Sc1nnc(C2CC2)n1-c1ccccc1)C(=O)N1CCCC1 (stereo not drawn)	none
O=C(/C=C/N1CCOCC1)c1ccc(-c2ccccc2)cc1	tim23-1 inh 52, PfHsp90 yeast 2 106 | tim23-1 confirm inactive
N#C/C(N)=C(/C#N)N=Cc1cccc(Cl)c1	tim23-1 inh 52.2 | tim23-1 confirm 51.5
CCc1nnc(NC(=O)CN2CCN(c3nc(-c4ccccc4)cs3)CC2)s1	tim23-1 inh 50.0 | tim23-1 confirm 41.3
Cn1ccnc1C(=O)c1cc(SCC(=O)NC2CC2)nc2ccccc12	none
Cc1cc(C)nc(OC(=O)c2ccc(Cl)cc2Cl)n1	tim23-1 inh 74 (no result: PfHsp90 yeast 2) | tim23-1 confirm 67
Cc1ccc(C2=NOC(=O)/C2=C\c2ccccc2)cc1	none
COc1ccc(CC(=O)NC(=S)Nc2cccc(CO)c2)cc1	none (no result: PfHsp90 yeast 2)
COc1ccc(NC(=O)CN(C)C(=O)c2cccc(S(=O)(=O)N3CCN(c4ccc(F)cc4)CC3)c2)cc1	none (no result: tim10-1 inh, NALP3 yeast inh, tim23-1 inh, TIM10 inh)
Cc1ccc(NS(=O)(=O)c2cccc(C(=O)n3ncc(C#N)c3N)c2)c(C)c1	none (no result: PfHsp90 yeast 2)
CSc1nc2ncncc2[nH]1	none (no result: tim10-1 inh, NALP3 yeast inh, tim23-1 inh, TIM10 inh)
Cc1ccnc(NC(=O)c2ccc3c(c2)C(=O)N(CC(C)C)C3=O)c1	tim23-1 inh 63.3 | tim23-1 confirm 56.7
Cc1cc(OC(=O)c2c(Cl)cc(Cl)cc2Cl)nc(C)n1	none (no result: PfHsp90 yeast 2)
Cn1c(=O)c2c(nc(C3CC4C5CCC(C5)C4C3)n2C)n(C)c1=O (stereo not drawn)	none (no result: tim10-1 inh, NALP3 yeast inh, tim23-1 inh, TIM10 inh)
O=C(c1cc2ccccc2oc1=O)N(Cc1ccco1)Cc1cccs1	none (no result: PfHsp90 yeast 2)
COc1cccc(NC(=O)COC(=O)CC2CC3CCC2C3)c1 (stereo not drawn)	tim23-1 inh 56 | tim23-1 confirm 41
Cc1cc(C)c2c(CN3CCCCC3)cc(=O)oc2c1	none
CCOC(=O)C1=C(N)Oc2cc(O)ccc2C1c1ccc(F)cc1F (stereo not drawn)	tim23-1 inh 56 | tim23-1 confirm 59
CC1(C)CC(=O)C(N=Nc2ccc(C(F)(F)F)cc2[N+](=O)[O-])=C(O)C1	tim23-1 inh 78.2 | tim23-1 confirm 77.6
CC(OC(=O)Cc1ccsc1)C(=O)Nc1ccc(C(N)=O)cc1 (stereo not drawn)	none

Screening results from PubChem.
